# Most compounds without a hit are left out; they make up all but 3.8% or so of the library.
# aDG glyco up – activators of alpha-DG glycosylation, primary screen, uHTS, Pro5-aDG cells, AlphaScreen; alpha-DG glycosylation AlphaScreen (IIH6); 0% Pro5, 100% B10-LARGE cell signal; activation, % at 10 µM; 360,000 tested, 0.22% active;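 active = activation of at least 8% versus controls, or a plate z-score of at least 8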;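 also: Pro5 are CHO cells carrying HIG-tagged alpha-DG that lacks glycosylation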
# Yeast superoxide – reduction of superoxide in aged yeast, primary screen, HTS. S. cerevisiae aged cells, superoxide DHE fluorescence; hits give low values. AID 2690, 2010. superoxide response (% of plate mean), % at 10 µM. 330,000 tested, 0.18% active;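 active = superoxide response under a set limit, about three screen SD below normal, cut at about 65% in these data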;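 also: yeast aged for seven days with compound at 30 °C before DHE staining; 100% = average MFI of all compound-treated wells on the plate with controls excluded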
# FAS-TE inh – FAS thioesterase domain inhibitors, primary screen, biochemical, fluorescence intensity, uHTS | inhibition, % at 15 µM | 360,000 tested, 0.67% active | AID 602261, 2012 | Fatty acid synthase (Homo sapiens), P49327 | recombinant FAS-TE, OMFH fluorogenic substrate, fluorescence endpoint;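 active = compounds whose normalised, plate-corrected inhibition of enzyme fluorescence in the single-dose primary screen is 50% or more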;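 also: 0% = DMSO with enzyme and 100% = substrate without enzyme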
# Target sequence (P49327 whole entry, looked up, the tested form may be a part): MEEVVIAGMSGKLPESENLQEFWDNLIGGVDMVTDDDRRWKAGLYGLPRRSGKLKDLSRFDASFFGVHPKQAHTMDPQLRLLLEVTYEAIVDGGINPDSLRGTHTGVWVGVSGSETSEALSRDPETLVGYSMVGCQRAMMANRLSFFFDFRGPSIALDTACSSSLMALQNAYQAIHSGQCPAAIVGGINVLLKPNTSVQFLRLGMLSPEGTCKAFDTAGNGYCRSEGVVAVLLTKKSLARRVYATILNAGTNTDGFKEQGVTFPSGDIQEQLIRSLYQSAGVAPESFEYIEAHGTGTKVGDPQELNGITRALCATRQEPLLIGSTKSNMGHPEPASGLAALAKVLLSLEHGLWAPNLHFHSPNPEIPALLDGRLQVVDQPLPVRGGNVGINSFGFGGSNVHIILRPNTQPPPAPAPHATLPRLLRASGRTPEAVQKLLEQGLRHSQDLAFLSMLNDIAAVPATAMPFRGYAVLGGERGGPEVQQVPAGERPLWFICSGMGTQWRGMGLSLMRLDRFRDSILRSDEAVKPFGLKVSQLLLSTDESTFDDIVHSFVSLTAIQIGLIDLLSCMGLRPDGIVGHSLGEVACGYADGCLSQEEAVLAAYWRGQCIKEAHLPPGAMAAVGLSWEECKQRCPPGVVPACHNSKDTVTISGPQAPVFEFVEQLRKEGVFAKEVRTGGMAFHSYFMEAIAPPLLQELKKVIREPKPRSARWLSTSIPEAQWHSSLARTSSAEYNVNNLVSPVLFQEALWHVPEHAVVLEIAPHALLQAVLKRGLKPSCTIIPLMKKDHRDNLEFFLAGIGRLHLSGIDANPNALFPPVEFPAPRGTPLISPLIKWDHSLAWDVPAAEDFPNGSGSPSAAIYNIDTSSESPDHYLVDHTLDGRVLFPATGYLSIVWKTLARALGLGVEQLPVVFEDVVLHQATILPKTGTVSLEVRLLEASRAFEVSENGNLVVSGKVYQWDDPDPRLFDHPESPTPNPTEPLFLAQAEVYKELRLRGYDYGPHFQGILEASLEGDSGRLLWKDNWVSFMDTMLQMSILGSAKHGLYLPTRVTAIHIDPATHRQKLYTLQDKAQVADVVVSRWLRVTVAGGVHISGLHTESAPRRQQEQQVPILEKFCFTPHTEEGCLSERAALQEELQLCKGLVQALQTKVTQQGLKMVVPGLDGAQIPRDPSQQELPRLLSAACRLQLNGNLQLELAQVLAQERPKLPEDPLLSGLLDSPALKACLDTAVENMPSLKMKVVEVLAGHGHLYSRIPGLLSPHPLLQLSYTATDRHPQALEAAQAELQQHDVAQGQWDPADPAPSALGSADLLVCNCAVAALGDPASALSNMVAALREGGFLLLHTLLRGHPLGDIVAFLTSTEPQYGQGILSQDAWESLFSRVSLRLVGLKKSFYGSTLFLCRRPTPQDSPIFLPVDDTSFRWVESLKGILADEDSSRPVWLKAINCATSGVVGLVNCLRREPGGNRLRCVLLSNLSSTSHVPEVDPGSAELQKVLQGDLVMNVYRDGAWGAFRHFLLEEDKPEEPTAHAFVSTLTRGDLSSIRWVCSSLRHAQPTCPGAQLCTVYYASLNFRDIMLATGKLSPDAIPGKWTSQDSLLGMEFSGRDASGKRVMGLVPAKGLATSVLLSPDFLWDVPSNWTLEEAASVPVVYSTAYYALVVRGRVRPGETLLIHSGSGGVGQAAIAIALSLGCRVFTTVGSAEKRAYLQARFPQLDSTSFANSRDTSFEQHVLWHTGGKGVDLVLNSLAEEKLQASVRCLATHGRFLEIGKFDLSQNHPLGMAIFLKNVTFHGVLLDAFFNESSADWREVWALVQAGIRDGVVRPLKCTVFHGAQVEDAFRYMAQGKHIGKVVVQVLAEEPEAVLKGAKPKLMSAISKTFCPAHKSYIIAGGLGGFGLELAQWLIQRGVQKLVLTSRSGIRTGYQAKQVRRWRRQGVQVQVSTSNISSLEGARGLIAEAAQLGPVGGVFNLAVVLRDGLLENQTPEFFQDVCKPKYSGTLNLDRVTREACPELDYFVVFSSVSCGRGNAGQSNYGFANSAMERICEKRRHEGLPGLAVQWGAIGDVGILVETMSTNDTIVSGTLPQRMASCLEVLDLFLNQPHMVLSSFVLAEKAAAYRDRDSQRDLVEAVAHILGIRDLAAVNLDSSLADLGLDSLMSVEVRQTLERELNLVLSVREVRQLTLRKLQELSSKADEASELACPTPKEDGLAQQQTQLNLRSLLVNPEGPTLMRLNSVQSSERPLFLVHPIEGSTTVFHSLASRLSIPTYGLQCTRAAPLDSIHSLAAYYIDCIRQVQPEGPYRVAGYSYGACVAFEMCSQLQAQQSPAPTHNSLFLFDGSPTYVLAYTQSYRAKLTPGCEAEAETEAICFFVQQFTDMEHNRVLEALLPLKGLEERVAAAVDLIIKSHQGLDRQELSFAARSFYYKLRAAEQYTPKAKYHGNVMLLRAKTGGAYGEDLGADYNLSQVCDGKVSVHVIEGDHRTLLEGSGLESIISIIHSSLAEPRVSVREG
# Cardio protect – cardioprotection against H2O2-induced cell death, primary screen, uHTS, H9c2 cells, ATPLite luminescence. H9c2 cardiomyocytes, H2O2 injury protection, 2 h. protection from H2O2 cell death, % at 20 µM. 360,000 tested, 0.63% active. AID 588492, 2011;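 active = compounds giving at least 50% protection of heart cells from peroxide-induced death in the single-dose screen, raw or plate-pattern-corrected value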;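 also: 0% = DMSO wells with peroxide and 100% = DMSO wells without peroxide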
# SUMO Mot1 rescue – yeast Mot1-301 growth rescue at high temperature, primary screen, SUMOylation pathway inhibitor project, S. cerevisiae, ATP luminescence, 38.5C; growth rescue, % at 18.8 µM; S. cerevisiae Mot1-301 growth rescue; percent above DMSO median, 100 means doubled; 320,000 tested, 1% active; AID 2716, 2010;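 active = every valid replicate shows activation above 250% relative to neutral control wells; inactive = the rest, any valid replicate at or below 250%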;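 also: OY570 slx delta 5 strain wells were the positive control but not used for scaling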
# MPTP inh – mitochondrial permeability transition pore inhibitors, primary screen, biochemical, isolated mouse mitochondria, absorbance. AID 602449, 2012. inhibition, % at 10 µM. 360,000 tested, 1.4% active. Ca2+ swelling absorbance, 30 min;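 active = inhibition of 50% or more, scaled per plate between neutral and stimulator controls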;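 also: 0% = DMSO wells given calcium and 100% = 1 mM EGTA wells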
# Yeast Mot1 SUMO – growth restoration of Mot1-301 yeast on galactose, dose response, SUMO pathway inhibitor project, whole organism, S. cerevisiae, ATP luminescence, cherry-picked samples; shares compounds with SUMO Mot1 rescue; S. cerevisiae Mot1-301 galactose growth, 24 h; -100 = growth of slx-deleted rescue strain; growth activity, percent, % at 42 µM; 2,300 tested, under 10 active;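 active = Signal drops as the depositor expects, and the fitted half-maximal dose is no more than ten times the top valid tested dose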;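 also: more negative values mean stronger growth rescue toward the control strain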
# Numbers without * were called inactive; / = not tested or not shown; + = active, no number.
SMILES,aDG glyco up,Yeast superoxide,FAS-TE inh,Cardio protect,SUMO Mot1 rescue,MPTP inh,Yeast Mot1 SUMO
O=C1CSC(c2ccc(F)c(F)c2)N1c1ccccc1F (stereo not given),0,89,-3,-6,891*,1,0
CCN1/C(=C/c2cc[n+](CCCS(=O)(=O)[O-])c3ccccc23)Sc2ccccc21,0,89,-11,-7,-1,1,/
CSc1nc2n(n1)C(c1cccc(F)c1)C(C(=O)Nc1ccc(C)cc1C)=C(C)N2 (stereo not given),0,102,-5,4,-9,1,/
Clc1ccc(CSc2nnc(CN3CCOCC3)n2-c2ccccc2)cc1Cl,0,99,14,-12,588*,-2,0
CCOC(=O)c1cnn(-c2cc(C)cc(C)c2)c1N,0,95,-1,6,5,-1,/
COc1ccccc1NC(=O)Nc1nc(C(N)Cc2ccc(Cl)cc2)cs1 (stereo not given),1,/,-9,-17,/,3,/
CCOC1=C2[C@@H](CN(S(=O)(=O)c3ccc(C)cc3)[C@H]2c2cccs2)[C@H]2C(=O)N(c3ccccc3)C(=O)[C@H]2C1,0,/,12,5,/,-1,/
CNc1ncnc2c1ncn2-c1ccccc1,0,/,-7,-4,/,-1,/
COc1ccccc1NC(=S)N(Cc1ccccc1)Cc1cccs1,0,101,3,-1,+,0,0
Cc1cc(C)c(S(=O)(=O)NCc2cccnc2)c(C)c1,0,107,-2,-8,3,0,/
NNC(=O)c1cccnc1Oc1ccccc1,0,93,-1,2,-23,2,/
NN1C(=O)NC(c2ccccc2)(c2ccccc2)C1=O,0,105,-11,-2,543*,-3,0
CCN1C(=O)N(c2ccc(Cl)cc2)C(C)=CC1(C)C,0,82,-6,-10,837*,2,0
COC(=O)CN1C(=O)c2cccc3cccc1c23,0,103,-6,0,798*,0,-1
CCC(C)c1ccc(S(=O)(=O)N2CCN(c3ccccn3)CC2)cc1 (stereo not given),0,86,43,-8,-6,1,/
COc1ccc(N(CC(=O)NC2CC3CCC2C3)S(=O)(=O)c2ccc(C)cc2)cc1Cl (stereo not given),0,/,23,1,/,1,/
O=C(COC(=O)c1cc([N+](=O)[O-])ccc1N1CCOCC1)c1ccccc1Cl,0,92,46,1,-9,1,/
COc1ccccc1-c1sc2ccccc2c1-c1ccc2c(c1)OCO2,0,91,24,-4,998*,-1,1
O=C(CSc1nc2ccc(Cl)cc2[nH]1)NCc1ccco1,0,101,-2,-1,358*,1,0
Oc1ccc(Br)cc1/C=N/n1c(COc2ccccc2)n[nH]c1=S,0,106,5,11,679*,1,0
O=C1CCCN1CCC(=O)N1CCCC(N2CCN(c3ccccc3F)CC2)C1 (stereo not given),0,92,-5,0,481*,-1,0
CCCCCOC(=O)C1=C(C)N(C)C(=O)NC1c1cc(Br)c(O)c(OC)c1 (stereo not given),0,95,-1,-1,879*,-3,0
COc1ccc(CN2CC(=O)N(c3ccccc3C)C2=S)cc1OC,0,73,-2,3,672*,0,-1
CCOC(=O)NC1(Nc2ccc(C)cc2)Oc2ccccc2O1,0,107,-7,29,445*,2,0

# Assay outcomes (PubChem)
